# Laboratory results published in PubChem BioAssay (Tox21).
# Results filed as inconclusive are left out. The source made the active and inactive calls. Calls come from the whole dose curve.
# Target: Beta-2 adrenergic receptor (Homo sapiens) (UniProt P07550)
# Test: Adrenergic beta2 receptor (ADRB2) small molecule antagonists, cell-based qHTS assay (AID 1963592); note: nearly all actives have a fitted effect of over 50% in size
# Conditions: CHO-ADRB2 cells, isoproterenol-stimulated cAMP HTRF ratio, 0.5 h; series mostly up to 92.4 µM; activity change, negative = inhibition: at the top concentration
# Excerpt: U.S. Tox21 Program National Center for Advancing Translational Sciences [NCATS] Division of Preclinical Innovation [DPI] U.S. Environmental Protection Agency [EPA] National Institutes of Environmental Health Sciences [NIEHS] National Toxicology Program [NTP] U.S. Food and Drug Administration [FDA] Tox21 Assay Overview: Beta adrenergic receptors (Beta-ARs) belong to the G-protein coupled receptor (GPCR) superfamily, includes three subtypes - beta1, beta2, and beta3. Beta1-AR is the predominant receptor subtype expressed in the heart, and beta2-AR is expressed in the kidney, lung, blood vessel and in the heart, and beta3 is found in the adipocytes. Beta1 and 2 ARs couple to Gs protein and elevate cyclic adenosine mono phosphate (cAMP), which activates protein kinase A and leads to the downstream signaling responsible for the physiological actions. Beta-AR agonists or antagonists are the most prescribed therapeutic agents for heart failure and asthma, and these were one of the first target receptors for the rational drug design. Tox21 10K compound library was screened using the cAMP-Gs dynamic assay (Cisbio Bioassays, Shelton, CT) to identify agonists/antagonists of the Gs-coupled human adrenergic, beta2 receptor (ADRB2) in the CHO-ADRB2 cell line (Codex BioSolutions, Inc. Gaithersburg, MD), which stably over-expresses ADRB2. The principle of cAMP-Gs dynamic assay is based on HTRF technology, which facilitates the fluorescence resonance energy transfer (FRET) between donor Europium cryptate and acceptor d2-labeled cAMP. The cAMP generated within cells competes with the red acceptor, d2-labled cAMP, for binding to the monoclonal anti-cAMP-cryptate (Europium donor). An increase in intracellular cAMP leads to the disruption of FRET signal, and the signal is inversely proportional to the cAMP concentration. Propranolol HCl (Sigma-Aldrich, St. Louis, MO) was used as a positive control in the screening.
# Tox21 Assay Protocol Summary: CHO-ADRB2 cells were dispensed at 1,000/well in 4uL assay medium into white/solid 1536-well plates (Greiner Bio-One North America Inc., Monroe, NC) using a Multidrop Combi dispenser (ThermoFisher Scientific, Waltham, MA). The assay plates were incubated at 37C and 5% CO2 for an overnight (18-20hr). Then positive control and test compounds dissolved in DMSO were transferred to the assay plates at 23nL using a Pintool station (Wako, San Diego, CA). Following the compound and positive control transfer, 1uL agonist-stimulation mix containing 1nM Isoproterenol HCl, 100uM IBMX and 25uM Ro-20-1724 was added to each well of the assay plates using BioRAPTR Flying Reagent Dispenser (FRD, Beckman Coulter, Brea, CA). The assay plates were incubated at room temperature for 0.5hr. Then 2.5ul each d2-labled cAMP and anti-cAMP-cryptate solutions were added separately to each well of the assay plates using an FRD and the assay plates were incubated at room temperature for 1hr. The fluorescence signal was measured at two different wavelengths (665nm and 615nm) using an Envision plate reader (Perkin Elmer, Shelton, CT). Data were expressed as the ratio of 665 nm/615 nm.
# % is set by controls: 0 for no effect and ±100 for the full control effect; potency is the fitted concentration of half-maximal effect.
# Sequence of Beta-2 adrenergic receptor (Homo sapiens) (P07550 whole entry, looked up): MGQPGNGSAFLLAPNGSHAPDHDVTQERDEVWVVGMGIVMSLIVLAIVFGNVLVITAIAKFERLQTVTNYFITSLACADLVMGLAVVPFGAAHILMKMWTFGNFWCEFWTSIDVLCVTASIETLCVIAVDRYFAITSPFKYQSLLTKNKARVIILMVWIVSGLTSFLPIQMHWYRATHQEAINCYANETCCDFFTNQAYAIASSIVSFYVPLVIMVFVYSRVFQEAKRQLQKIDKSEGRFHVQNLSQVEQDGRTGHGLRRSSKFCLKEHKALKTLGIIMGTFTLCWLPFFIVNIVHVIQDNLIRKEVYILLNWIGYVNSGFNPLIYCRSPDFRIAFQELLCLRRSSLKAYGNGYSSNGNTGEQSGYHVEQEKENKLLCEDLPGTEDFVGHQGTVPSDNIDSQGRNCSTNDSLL
SMILES,"activity change, negative = inhibition",Potency
CC(C)(C)Cl,-6.3% (inactive),
CN(C)CCOC(c1ccccc1)c1ccccc1,,inactive
OCCc1ccncc1,-5.51% (inactive),
CC1CN(c2ccccc2)NC1=O (stereo not given),-8.83% (inactive),
CC(C)[C@H]1CC[C@H](C)C[C@@H]1O,-5.16% (inactive),
C[C@@H](C1=C(CCN(C)C)Cc2ccccc21)c1ccccn1,-14.5% [at 42.5 µM] (inactive),
Oc1ccc(Cc2ccccc2)cc1,-17% (inactive),
Clc1cccc(-c2cc(Cl)cc(Cl)c2)c1,0.308% (inactive),
Cc1ccc(C(=O)O)cc1[N+](=O)[O-],-15.3% (inactive),
CCN(CC)CC(=O)Nc1c(C)cccc1C,0.722% [at 42.5 µM] (inactive),
CCCC(=O)OCCc1ccccc1,0.992% (inactive),
CNCCCCOc1ccccc1Cc1ccccc1,,8.41 µM (active)
CCCCCCCCCCC[C@@H](C[C@@H]1OC(=O)[C@H]1CCCCCC)OC(=O)[C@H](CC(C)C)NC=O,6.83% [at 42.5 µM] (inactive),
O=C1NCC2(CCN(CCc3ccccc3)CC2)O1,-11.5% [at 42.5 µM] (inactive),
COC(C)CCO (stereo not given),1.7% (inactive),
CCC(C)(CCC(C)C)C(=O)[O-].CCC(C)(CCC(C)C)C(=O)[O-].[Zn+2] (stereo not given),2.62% (inactive),
COC(=O)C1=C(C)NC(C)=C(C(=O)O[C@@H]2CCCN(Cc3ccccc3)C2)[C@@H]1c1cccc([N+](=O)[O-])c1,-15% [at 42.5 µM] (inactive),
CN1CCCN=C1/C=C/c1cccs1,2.37% [at 42.5 µM] (inactive),
C=CCCCCCCCCOC(C)=O,3.37% (inactive),
CC[C@H]1OC(=O)[C@H](C)[C@@H](O[C@H]2C[C@@](C)(OC)[C@@H](O)[C@H](C)O2)[C@H](C)[C@@H](O[C@@H]2O[C@H](C)C[C@H](N(C)C)[C@H]2O)[C@](C)(O)C[C@@H](C)CN(C)[C@H](C)[C@@H](O)[C@]1(C)O,4.71% [at 42.5 µM] (inactive),

SMILES,"activity change, negative = inhibition",Potency
C=CC(=O)NC(C)(C)C,-1.52% (inactive),
CC(O)CN (stereo not given),1.88% (inactive),
CCCCCOC(=O)CCCCC,1.9% (inactive),
Clc1ccc(C(Cn2ccnc2)OCc2ccc(Sc3ccccc3)cc2)c(Cl)c1 (stereo not given),4.53% [at 42.5 µM] (inactive),
COCCc1ccc(OCC2CO2)cc1 (stereo not given),-1.52% [at 42.5 µM] (inactive),
COc1cccc2sc(N)nc12,-8.1% (inactive),
O=C1CCc2cc(OCCCCc3nnnn3C3CCCCC3)ccc2N1,4.78% [at 42.5 µM] (inactive),
CC(CO)(CO)[N+](=O)[O-],-1.68% (inactive),
C=CCCC(=O)O,4.04% (inactive),
Cc1cc(O)ccc1O,1.64% (inactive),
NC(=O)Cn1c(=O)cc(CCN2CCN(c3nccc4sccc34)CC2)c2ccc(F)cc21,,27.3 µM (active)
NC(=O)Nc1nc2ccccc2[nH]1,1.22% (inactive),
Fc1ccccc1,2.25% (inactive),
Cc1nc(Nc2ncc(C(=O)Nc3c(C)cccc3Cl)s2)cc(N2CCN(CCO)CC2)n1,0.631% [at 42.5 µM] (inactive),
COc1cc(Cc2cnc(N)nc2N)cc(OC)c1OC,,inactive
CC(C)=CC(C)(C)C,0.879% (inactive),
CC(CN(CCN(CC(C)OCCO)CC(C)OCCO)CC(C)OCCO)OCCO (stereo not given),12.8% (inactive),
OCCN1CCN(CCCN2c3ccccc3Sc3ccc(C(F)(F)F)cc32)CC1,,10.6 µM (active)
CCCCOCC(C)OCC(C)O (stereo not given),-0.298% (inactive),
O=c1cc(-c2ccc(O)cc2)oc2cc(O)cc(O)c12,,inactive
